According to PubChem BioAssay (NCATS):
Inconclusive results are not listed. Calls of active or inactive are those of the source. Calls come from the whole dose curve; as a rule, active = well fitted inhibition curve with a large enough effect; inconclusive = small, poorly fitted or top-dose-only effect; inactive = flat fitted curve, though single readings scatter.

What was measured:
Experiment in all cases: qHTS profiling for inhibitors of Plasmodium falciparum proliferation (AID 504749); note: nearly all actives have a fitted effect of over 60% in size
Conditions in all cases: P. falciparum in erythrocytes, SYBR Green DNA, 72 h; series mostly up to 28.7 µM
[1] = test system: P94_40
In short: (§1)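 P. falciparum-infected erythrocytes (0.3% parasitemia, 2.5% hematocrit final) were exposed to compounds for 72 h at 37 C in 5% CO2, then lysed with SYBR Green buffer overnight at room temperature; parasite DNA fluorescence was normalized to artemisinin and DMSO controls.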

[2] = test system: PAD
In short: as §1

[3] = test system: PC15
In short: as §1

[4] = test system: PC26
In short: as §1

[5] = test system: PC49
In short: as §1

[6] = test system: SC27B
In short: as §1

[7] = test system: TAB109
In short: as §1

[8] = test system: TAB113
In short: as §1

[9] = test system: TAB165
In short: as §1

[10] = test system: W2
In short: as §1

Measured: Potency
Potency is the fitted concentration of half-maximal effect.

Cc1ncc(COP(=O)(O)O)c(CN)c1O
inactive: [1] | [2] | [3] | [4] | [5] | [6] | [7] | [8] | [9]

CCCCC
inactive: [1] | [2] | [3] | [4] | [5] | [6] | [7] | [8] | [9]

CCCCCc1ccc(C)cc1O
inactive: [1] | [2] | [3] | [4] | [5] | [6] | [7] | [8]

O=C1c2ccccc2C(=O)C1c1ccc(F)cc1
inactive: [1] | [2] | [3] | [4] | [5] | [6] | [7] | [8] | [9]

NC(N)=NCC1COc2ccccc2O1 (stereo unspecified)
inactive: [1] | [2] | [3] | [4] | [5] | [6] | [7] | [8] | [9]

CC1CCCCN1CCCOC(=O)c1ccccc1 (stereo unspecified)
inactive: [1] | [2] | [3] | [4] | [5] | [6] | [7] | [8] | [9]

Cc1cccc(C)c1NC(=O)C1CCCCN1C (stereo unspecified)
inactive: [1] | [2] | [3] | [4] | [5] | [6] | [7] | [8] | [9]

CCN(CC)C(=S)S
inactive: [1] | [2] | [3] | [4] | [5] | [6] | [7] | [8] | [9]

O=C(NCCNCC(O)COc1ccc(O)cc1)N1CCOCC1 (stereo unspecified)
inactive: [1] | [2] | [3] | [4] | [5] | [6] | [7] | [8] | [9]

CN(Cc1ccccc1)Cc1ccccc1
inactive: [1] | [2] | [3] | [4] | [5] | [6] | [7] | [8] | [9]

O=[n+]1ccn([O-])c2ccccc21
inactive: [1] | [2] | [3] | [4] | [5] | [6] | [7] | [8] | [9]

F[Si-2](F)(F)(F)(F)F
inactive: [1] | [2] | [3] | [4] | [5] | [6] | [7] | [8] | [9]

O=C(O)c1cc(N=Nc2ccc(O)c(C(=O)O)c2)ccc1O
inactive: [1] | [2] | [3] | [4] | [5] | [6] | [7] | [8] | [9]

CCCCC[C@H](O)/C=C/[C@H]1[C@H](O)CC(=O)[C@@H]1C/C=C\CCCC(=O)O
inactive: [1] | [2] | [3] | [4] | [5] | [6] | [7] | [8] | [9]

S=C=Nc1ccc(N=C=S)cc1
inactive: [1] | [2] | [3] | [4] | [5] | [6] | [7] | [8] | [9]

COC(=O)[C@@H](N)CS
inactive: [1] | [2] | [3] | [4] | [5] | [6] | [7] | [8] | [9]

C[C@]12CCC(=O)C[C@@H]1CC[C@@H]1[C@@H]2CC[C@]2(C)C=CC[C@@H]12
inactive: [1] | [2] | [3] | [4] | [5] | [6] | [7] | [8] | [9]

c1ccc2c(c1)OCC(CN1CCCCC1)O2 (stereo unspecified)
inactive: [1] | [2] | [3] | [4] | [5] | [6] | [7] | [8] | [9]

CCN(CC)CCOc1ccccc1OC
inactive: [1] | [2] | [3] | [4] | [5] | [6] | [7] | [8] | [9]

CC(CCc1ccc(O)cc1)NCC(O)c1ccc(O)cc1 (stereo unspecified)
inactive: [1] | [2] | [3] | [4] | [5] | [6] | [7] | [8] | [9] | [10]

CO/N=C(/C(=O)N[C@@H]1C(=O)N2C(C(=O)O)=C(COC(N)=O)CS[C@H]12)c1ccco1
inactive: [1] | [2] | [3] | [4] | [5] | [6] | [7] | [8] | [9]

COC(=O)c1ccccc1O
inactive: [1] | [2] | [3] | [4] | [5] | [6] | [7] | [8] | [9]

CCCCCCCCCCCCCCCCCC[N+](C)(C)CCC[Si](OC)(OC)OC
inactive: [1] | [2] | [3] | [4] | [5] | [6] | [7] | [8] | [9]

CC/C=C\C/C=C\C/C=C\C/C=C\C/C=C\C/C=C\CCC(=O)O
inactive: [1] | [2] | [3] | [4] | [5] | [6] | [7] | [8] | [9]

CS(=O)(=O)OCC(O)C(O)COS(C)(=O)=O (stereo unspecified)
inactive: [1] | [2] | [3] | [4] | [5] | [6] | [7] | [8] | [9]

O=C(O)CC/C=C\CC[C@@H]1[C@@H](N2CCCCC2)[C@@H](O)C[C@@H]1OCc1ccc(-c2ccccc2)cc1
inactive: [1] | [2] | [3] | [4] | [5] | [6] | [7] | [8] | [9]

C=CC(C)(O)CC/C=C(\C)CCC=C(C)C (stereo unspecified)
inactive: [1] | [2] | [3] | [4] | [5] | [6] | [7] | [8] | [9]

CC/C=C\C/C=C\C/C=C\C/C=C\C/C=C\CCCC(=O)O
inactive: [1] | [2] | [3] | [4] | [5] | [6] | [7] | [8] | [9]

C[C@]12CC[C@@H]3c4ccc(OC(=O)c5ccccc5)cc4CC[C@H]3[C@@H]1CC[C@@H]2O
inactive: [1] | [2] | [3] | [4] | [5] | [6] | [7] | [8] | [9]
active: [10] 10.7 µM

O=C(O)c1ccc(NC(=O)[C@H](Cc2ccc(O)cc2)NC(=O)c2ccccc2)cc1
inactive: [1] | [2] | [3] | [4] | [5] | [6] | [7] | [8] | [9]

Cc1cc(C)c(NC(=O)C[C@H](CC(=O)O)c2cccc3ccccc23)c(C(=O)N2CCC3(CCCC3)CC2)c1
inactive: [1] | [2] | [3] | [4] | [5] | [6] | [7] | [8] | [9]

OC/C=C/c1ccccc1
inactive: [1] | [2] | [3] | [4] | [5] | [6] | [7] | [8] | [9]

COc1ccccc1N1CCN(CCCC(=O)c2ccc(F)cc2)CC1
inactive: [1] | [2] | [3] | [4] | [5] | [6] | [7] | [8] | [9]

O=P(O)(O)OP(=O)(O)OP(=O)(O)O
inactive: [1] | [2] | [3] | [4] | [5] | [6] | [7] | [8] | [9]

O=C(OCc1ccccc1)c1cccnc1
inactive: [1] | [2] | [3] | [4] | [5] | [6] | [7] | [8] | [9]

CCCCCCCCCC(=O)NO
inactive: [1] | [2] | [3] | [4] | [5] | [6] | [7] | [8] | [9]

CCCCCCCCCCCCCCCCCCCCCC(=O)Nc1ccn([C@@H]2O[C@H](CO)[C@@H](O)[C@@H]2O)c(=O)n1
inactive: [1] | [2] | [3] | [4] | [5] | [6] | [7] | [8] | [9]

COc1ccc2nc(NC(=O)Nc3ccccc3)sc2c1
inactive: [1] | [2] | [3] | [4] | [5] | [6] | [7] | [8]

CC(C)[C@@H](N)C(=O)O
inactive: [1] | [2] | [3] | [4] | [5] | [6] | [7] | [8] | [9]

Nc1ncnc2c1ncn2CCOCP(=O)(O)O
inactive: [1] | [2] | [3] | [4] | [5] | [6] | [7] | [8] | [9] | [10]

NC(=O)Oc1ccc(Cc2ccccc2)cc1
inactive: [1] | [2] | [3] | [4] | [5] | [6] | [7] | [8] | [9] | [10]

CC(C)(Oc1ccc(C2CCCc3ccccc32)cc1)C(=O)O (stereo unspecified)
inactive: [1] | [2] | [3] | [4] | [5] | [6] | [7] | [8] | [9] | [10]

CC(C)(C)c1ccc2c(S(=O)(=O)O)c(C(C)(C)C)ccc2c1
inactive: [1] | [2] | [3] | [4] | [5] | [6] | [7] | [8] | [9] | [10]

CC(O)CN(C)C (stereo unspecified)
inactive: [1] | [2] | [3] | [4] | [5] | [6] | [7] | [8] | [9] | [10]

Nc1nccs1
inactive: [1] | [2] | [3] | [4] | [5] | [6] | [7] | [8] | [9] | [10]

O=C(O)Cc1nn(Cc2ccc(Br)cc2F)c(=O)c2ccccc12
inactive: [1] | [2] | [3] | [4] | [5] | [6] | [7] | [8] | [9] | [10]

Cc1ncc(C[n+]2csc(CCO)c2C)c(N)n1
inactive: [1] | [2] | [3] | [4] | [5] | [6] | [7] | [8] | [9] | [10]

Cc1cc(-c2ccc(N=Nc3ccc4c(S(=O)(=O)O)cc(S(=O)(=O)O)c(N)c4c3O)c(C)c2)ccc1N=Nc1ccc2c(S(=O)(=O)O)cc(S(=O)(=O)O)c(N)c2c1O
inactive: [1] | [2] | [3] | [4] | [5] | [6] | [7] | [8] | [9] | [10]

C/C=C/C=C/C(=O)O
inactive: [1] | [2] | [3] | [4] | [5] | [6] | [7] | [8] | [9] | [10]
